# Source: PubChem (National Center for Advancing Translational Sciences (NCATS))
# Luciferase inh – inhibitors of firefly (Photinus pyralis) luciferase; hit rate 2.5% among 76,000; Potency, µM (doses to about 115 µM), hits mostly inhibitors; P08659; purified P. pyralis luciferase, luminescence, biochemical; also: nearly all actives have a fitted effect of over 65% in size
#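 Purified P. pyralis luciferase (10nM final) in 50mM Tris acetate pH 7.5, 10mM Mg acetate, 0.01% Tween-20, 0.05% BSA with 10uM D-luciferin and 10uM ATP. Compounds titrated qHTS. Luminescence imaged on CCD.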
# GPT2 inhibitor – inhibitors of human GPT2 alanine aminotransferase; Q8TD30; Recombinant GPT2, coupled pyruvate oxidase/HRP Amplex Red fluorescence; Potency, µM (top dose mostly 57.7 µM), for inactives: at the highest dose activity change, negative = inhibition, actives largely listed as inhibitors; AID 1671188; hit rate 0.25% among 100,000; also: nearly all actives have a fitted effect of over 60% in size
#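 Fluorescence read-out: pyruvate from GPT2 turnover coupled to pyruvate oxidase, HRP and Amplex Red (0.2mM ThPP, 0.2U/mL PO and HRP, 50uM Amplex final). Substrates 250uM a-KG, 2mM L-alanine; enzyme 10ng/uL; 30 min RT.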
# NIH3T3 tox – cytotoxic compounds in NIH 3T3 cells. NIH 3T3 viability, CellTiter-Glo ATP luminescence, 48-72 h. Potency, µM (titrated, usually from 96.7 µM), inactives show top-dose activity change, negative = cytotoxicity, most hits filed as inhibitors. hit rate 4.3% among 94,000. AID 1345082; also: nearly all actives have a fitted effect of over 55% in size
#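 NIH 3T3 cells at 400 cells/well received 23 nL of compound by pintool and were incubated 48 or 72 h at 37 °C. Viability was read as ATP-coupled CellTiter-Glo luminescence.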
# HEK cytotox – kills HEK 293 cells | AID 1345083 | Potency, µM (doses to about 115 µM), for inactives: top-dose activity change, negative = cytotoxicity, most hits filed as inhibitors | HEK 293 viability, ATP luminescence (CellTiter-Glo), 48-72 h | hit rate 6.6% among 94,000; also: nearly all actives have a fitted effect of over 60% in size
#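 qHTS cytotoxicity; HEK 293, 250 cells/well; compound pinned; 48 or 72 hr, 37 degree Celsius, 5% CO2, 95% humidity; CellTiter-Glo, 10 min RT; luminescence (ATP).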
# NPR1 antag – antagonists of human natriuretic peptide receptor Npr1 | P16066 | HEK293 hNpr1 GloSensor cGMP, ANP-stimulated luminescence | Potency, µM (doses to about 46.3 µM), without a hit: at the highest dose activity change, negative = inhibition, actives largely listed as inhibitors | hit rate 1.6% among 76,000 | AID 1347048; calls by dose curve; also: nearly all actives have a fitted effect of over 60% in size
#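 Compound pre-incubated 30 min at room temperature on GloSensor-loaded HEK293 cells stably carrying hNpr1 and the pGS-40F cGMP biosensor. Stimulation uses hNppA at 0.1 nM final; luminescence is taken at baseline and 20 min post-agonist.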
# * hit, by the source's call; i = inactive; ? = inconclusive; / = no result given; [ ] = dose if it differs, or a comment. Hits are enriched below; roughly 10% of the tested compounds scored in any of these assays. Unless noted, calls follow the shape of the dose curve; as a rule, active = well fitted curve in the direction sought with a large enough effect; inconclusive = small, poorly fitted or top-dose-only effect, or another doubt; inactive = no such curve, though single readings can be large; an effect the other way counts as inactive or inconclusive. % is scaled to controls: 0 for no effect and ±100 for the full control effect; potency is read from the fitted curve at half-maximal effect.
SMILES,Luciferase inh,GPT2 inhibitor,NIH3T3 tox,HEK cytotox,NPR1 antag
CC(=O)Nc1cccc(C(=O)NCCn2ccn3nc(-c4ccc(F)cc4)cc3c2=O)c1,20µM*,0%,?,45µM*,0%
Cc1[nH]ncc1CNC(=O)CN1CCCc2nc(-c3ccccc3)ncc2C1=O,i,i,-15%,-15%,-1%
Cc1cc(C)cc(-c2ccc(CN3CCCC3C(=O)N3CCCC(C)C3)cc2)c1 (centres undefined),/,i,?,35µM*,/
Cc1cnc(C(=O)NC2C[C@H]3CC[C@@H](C2)N3C(=O)c2cnccc2C)cn1 (some centres undefined),i,i,i,i,0%
Cc1noc(C)c1-c1cc2c(cc(C)n2CCN(C)C)c(Nc2ccncn2)n1,i,-6%[88.5 µM],25µM*,100µM*,-20%[70.6 µM]
c1ccc2c(c1)COC1(CCN(CC3CC3)C1)CN2CC1CC1 (centres undefined),/,i,?,-32%,/
CCn1c2c(c(=O)n1Cc1ccccc1)CCN(C(=O)c1cccc(C#N)c1)C2,i,i,?,0%[172 µM],-11%[70.6 µM]
COc1ccc(CCNC(=O)c2nc3sccn3c2-c2ccc(C)cc2)cc1,/,2%[88.5 µM],22µM*,?,/
O=C(NCC(F)(F)F)c1cn2cc(-c3ccccc3)sc2n1,/,i,89µM*,?,/
O=C(CCC1CCCN(S(=O)(=O)c2ccccc2)C1)NCC1CCCCC1 (centres undefined),i,i,?,?,?
COc1cccc(C(=O)NC2CCCN(Cc3ccc(-c4cc(C)cc(C)c4)cc3)C2)c1 (centres undefined),/,-1%,40µM*,?,/
NCc1ccc(-c2cc(F)cc(F)c2)cc1,/,0%[88.5 µM],50µM*,?,/
COc1ccccc1-c1cnc(NC(=O)c2ccc(F)c(Cl)c2)c2c1CCO2,18µM*,-2%[88.5 µM],?,?,-25%[70.6 µM]
COCc1ccc2c(c1)c(OC(C)(C)C(=O)Nc1cccnc1)nn2Cc1ccccc1,i,i,?,?,0%[70.6 µM]
C[S+](=O)([O-])c1cccc(-c2ccc3ncn(-c4ccc(F)cc4F)c(=O)c3n2)c1,i,-15%[88.5 µM],?,?,0%[70.6 µM]
CCC(CC)C(=O)NC[C@@H]1C=C(C)[C@H](Cc2nc3ccccc3n2C)C[C@H]1C(C)C,i,i,35µM*,32µM*,?
COc1ccc(CN2C(=O)[C@@H]3C[C@@H](O)CN3C3(CN(C4CCCCC4)C3)C2=O)cc1,i,-15%[88.5 µM],-8%[174 µM],-15%[172 µM],-5%[70.6 µM]
COc1ccc(-c2ccc3ncc(Nc4cccc(O)c4)n3n2)cc1OC,i,-8%[88.5 µM],?,63µM*,-13%[70.6 µM]
Cc1noc(C)c1[S+](=O)([O-])N1CCCC2(COc3ccccc3C(=O)N2)C1 (centres undefined),i,i,35µM*,22µM*,?
O=C(NCc1cccc(C(F)(F)F)c1)c1nc2sccn2c1-c1ccc(C(F)(F)F)cc1,/,-9%,?,40µM*,/
CCCc1ccc(S(=O)(=O)N2CCC(c3c[nH]c4c(C)cccc34)CC2)cc1,i,-2%,?,50µM*,-2%
c1ccc(-c2noc(Nc3ccc4c(c3)OCCO4)n2)cc1,22µM*,i,?,40µM*,-29%
COc1ccc2ccc(OCc3nc(C(=O)N(C)CC(C)O)co3)cc2c1 (centres undefined),i,-29%,?,?,?
Cc1noc(C)c1-c1cc2cc(CO)oc2c(NC2CCN(C)CC2)n1,i,-7%[88.5 µM],45µM*,?,-22%[70.6 µM]
COCc1nnc2n1CCC(NC(=O)CCc1c(C)noc1C)CC2 (centres undefined),i,2%,-22%,-3%,1%
SMILES,Luciferase inh,GPT2 inhibitor,NIH3T3 tox,HEK cytotox,NPR1 antag
O=C(Cc1c[nH]c2ncc(-c3cccnc3)cc12)Nc1ccc(C(F)(F)F)cc1,i,?,?,?,?
CCCCCC(=O)Nc1nc2c(s1)C[C@@H]1[C@](C)(CO)[C@H](O)CC[C@@]1(C)[C@@H]2CC(=O)N[C@H](C)c1ccccc1,i,-8%,?,40µM*,1%
O=C(CC1CCCC1)NC1CCCN(c2cc(N3CCCC3)ncn2)C1 (centres undefined),i,?,?,?,-9%
CC(C)(C)c1cc(C[C@H]2CNCC[C@H]2CC(=O)Nc2ccccc2)no1,i,1%[88.5 µM],112µM*,?,-16%[70.6 µM]
CNC(=O)c1cc(C)nc2onc(C3CCN(C(=O)c4cccc(C)c4)C3)c12 (centres undefined),/,/,-23%,-11%,/
COc1ccccc1Nc1ccnc(N2CCN(C(=O)NC3CCCC3)CC2)n1,/,i,32µM*,45µM*,/
CNC(=O)[C@H]1C[C@H](Oc2ccccc2)CN1S(=O)(=O)c1cccc(OC)c1,i,-3%,-7%,?,0%
COCc1ccc2c(c1)c(OC(C)(C)C(=O)N1CCN(CCO)CC1)nn2Cc1cccnc1,i,0%,35µM*,i,8%
Cc1cn2nnc(C(=O)NCc3ccc4c(c3)OCO4)c2c(=O)[nH]1,40µM*,-2%,4%,7%,2%
Cn1nc2n(c1=O)CCC(NC(=O)c1cncc(Br)c1)CC2 (centres undefined),i,2%,-9%,3%,0%
Fc1cccc(Nc2cnc3ccc(-c4ccccc4)nn23)c1,?,?,?,?,-21%[70.6 µM]
O=C(C1CCCN1c1nccc(Nc2ccccc2F)n1)N1CCN(c2ncccn2)CC1 (centres undefined),/,i,i,-13%,/
COc1ncc(-c2ccc3ncn(-c4ccc(F)cc4F)c(=O)c3n2)cn1,i,1%[88.5 µM],?,89µM*,-2%[70.6 µM]
O=[S+]1([O-])NCC2(CCN(Cc3cccs3)CC2)Oc2ncccc21,/,i,-2%,-6%,/
COC(=O)N1CCCN(c2nccc(Nc3ccc(C)cc3)n2)C1,/,?,35µM*,50µM*,/
Cn1c(=O)oc2ccc(C(=O)N[C@H](C3CCNCC3)C3CC(O)C3)cc21 (some centres undefined),i,1%,2%,0%,-1%
CN1c2cc(C(=O)Nc3ccc(C#N)cc3)ccc2C(=O)N2CCCCC21 (centres undefined),i,i,35µM*,?,-5%
Cc1ccc(-c2cc(N3CCCN(C(=O)Cc4ccccc4Cl)CC3)n[nH]2)cc1C,?,?,40µM*,?,-3%
